Assay [1] addresses T1, Aspartate--tRNA(Asp/Asn) ligase (Mycobacterium tuberculosis (strain ATCC 25618 / H37Rv)) (UniProt P9WFW3).
T1 sequence (whole entry): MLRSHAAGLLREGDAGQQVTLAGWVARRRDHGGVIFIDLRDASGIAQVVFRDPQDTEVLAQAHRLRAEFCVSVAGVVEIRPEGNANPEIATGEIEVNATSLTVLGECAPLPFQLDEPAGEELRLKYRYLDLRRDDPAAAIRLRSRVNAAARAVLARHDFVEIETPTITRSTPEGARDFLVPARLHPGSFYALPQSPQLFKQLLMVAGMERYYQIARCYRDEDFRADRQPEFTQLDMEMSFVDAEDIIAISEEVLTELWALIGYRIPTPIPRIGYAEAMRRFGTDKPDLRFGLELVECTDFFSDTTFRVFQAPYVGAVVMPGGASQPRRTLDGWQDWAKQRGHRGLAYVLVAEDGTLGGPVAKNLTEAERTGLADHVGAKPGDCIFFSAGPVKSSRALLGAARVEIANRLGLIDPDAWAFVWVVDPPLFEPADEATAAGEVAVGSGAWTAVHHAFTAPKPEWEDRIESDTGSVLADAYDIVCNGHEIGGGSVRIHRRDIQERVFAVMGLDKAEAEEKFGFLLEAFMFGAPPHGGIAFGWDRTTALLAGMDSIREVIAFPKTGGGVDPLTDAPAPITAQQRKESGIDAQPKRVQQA
As to the kind of experiment: Assay for Asp RNA synthetase-1 from Mycobacterium tuberculosis. Also on record: scale not given: direction of the effect not stated beside the values. Particulars: 30 µM. The format is functional.

For assay [2], the target named is Shiga toxin 2 (Escherichia coli O157:H7) (UniProt P09385+P09386). As to the kind of experiment: E. coli 0.157:H7 Shiga Toxin SOP - stx2 screening assay. It is filed as functional. Also on record: scale not given: direction of the effect not stated beside the values. Particulars: 30 µM.

Structures are written as SMILES.

Turning to `NCc1cnn(-c2ccccc2C(=O)NCc2ccncc2)c1`, the Percent Effect was -3.11% in assay [1] and 13.2% in assay [2].

For `CCc1csc(CCNC(=O)C2CC(=O)N(C(C)C)C2)n1` (stereo unspecified), the Percent Effect is -1.9% in assay [1] and -30.4% in assay [2].

Consider `CN(c1ccc(C(=O)NCCCN2CCOCC2)c(Cl)c1)S(C)(=O)=O`, for which the Percent Effect in assay [1] is -4.13%; in assay [2] it was -32.5%.
